In PubChem BioAssay (Tox21):
Records with an inconclusive call do not appear. Active and inactive are the calls of the source. Unless noted, calls come from the whole dose curve; as a rule, active = well fitted curve in the direction sought with a large enough effect in the repeat runs; inconclusive = weak or mixed curves; inactive = no such curve, though single readings can be large; an effect the other way counts as inactive or inconclusive.

Key:
[1] = target: Thyrotropin receptor (Homo sapiens) (UniProt P16473); experiment: qHTS assay to identify small molecule antagonists of the thyroid stimulating hormone receptor (TSHR) signaling pathway (AID 1259385; calls by dose curve; note: nearly all actives have a fitted effect of over 20% in size)
Chain of Thyrotropin receptor (Homo sapiens) (P16473 whole entry, looked up): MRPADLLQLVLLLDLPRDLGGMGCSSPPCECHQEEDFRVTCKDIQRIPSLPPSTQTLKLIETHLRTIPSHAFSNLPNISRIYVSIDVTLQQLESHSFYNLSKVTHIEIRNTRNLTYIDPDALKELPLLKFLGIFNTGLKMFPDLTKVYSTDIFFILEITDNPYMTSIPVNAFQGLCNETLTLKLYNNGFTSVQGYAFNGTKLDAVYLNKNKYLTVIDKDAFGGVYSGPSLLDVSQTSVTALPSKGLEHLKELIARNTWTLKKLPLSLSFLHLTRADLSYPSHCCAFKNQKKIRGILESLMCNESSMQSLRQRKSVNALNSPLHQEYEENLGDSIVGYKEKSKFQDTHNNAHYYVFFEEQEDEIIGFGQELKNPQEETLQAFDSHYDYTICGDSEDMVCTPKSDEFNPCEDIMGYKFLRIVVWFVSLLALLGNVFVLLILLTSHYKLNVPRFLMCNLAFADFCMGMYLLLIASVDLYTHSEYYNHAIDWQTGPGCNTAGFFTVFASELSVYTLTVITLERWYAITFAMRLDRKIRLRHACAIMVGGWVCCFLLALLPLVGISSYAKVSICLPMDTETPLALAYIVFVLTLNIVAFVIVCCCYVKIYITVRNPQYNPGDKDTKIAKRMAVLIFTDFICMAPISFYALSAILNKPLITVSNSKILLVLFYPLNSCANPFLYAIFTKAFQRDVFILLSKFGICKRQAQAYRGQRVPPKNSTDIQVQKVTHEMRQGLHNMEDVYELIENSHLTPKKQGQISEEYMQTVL
Procedure, shortened: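 Antagonist mode: compound-treated TSHR-expressing HEK293 cells were stimulated with 1.5 ng/mL TSH (final) in presence of Ro20-1724 for 30 min at RT. HTRF cAMP detection after 1 h; each compound tested at 15 concentrations, triplicate.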

[2] = qHTS assay to identify small molecule agonists of the estrogen receptor alpha (ER-alpha) signaling pathway in the presence of an antagonist - cell viability counter screen (AID 1259386);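 note: series mostly up to about 92 µM; cells exposed to compounds for 22 h at 37 °C before the viability read; nearly all actives have a fitted effect of over 30% in size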
Procedure, shortened: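 Viability counter screen using VM7Luc4E2 (full-length ER-alpha, four ERE-luciferase). The cells were treated with compounds alongside ICI-182,780 10.0nM for 22hr, and live-cell protease fluorescence was quantified with CellTiter-Fluor.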

[3] = qHTS assay to identify small molecule antagonists of the progesterone receptor (PR) signaling pathway - cell viability counter screen (AID 1346798); note: series mostly up to about 92 µM; nearly all actives have a fitted effect of over 50% in size
Procedure, shortened: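 ATP content as viability readout: CellTiter-Glo luminescence, 30 min room temperature, in PR-UAS-bla HEK293T cells after 16 hr compound/R5020 treatment at 37C and 5% CO2.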

[4] = qHTS assay to identify small molecule agonists of the progesterone receptor (PR) signaling pathway - cell viability counter screen (AID 1346799; calls by dose curve; note: nearly all actives have a fitted effect of over 45% in size)
Procedure, shortened: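 Cytotoxicity in PR-bla HEK293T cells: 16 h compound, 37C; CellTiter-Glo added post-FRET read; luminescence after 30 min RT.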

[5] = qHTS assay to identify small molecule antagonists of the TGF-beta/Smad signaling pathway - cell viability counter screen (AID 1346824); note: nearly all actives have a fitted effect of over 50% in size
Procedure, shortened: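 Cytotoxicity counter-screen run in the same wells as the beta-lactamase Smad reporter read: CellTiter-Glo luminescence after 30 min at room temperature. HEK 293T SBE-bla cells had 5 hr compound exposure at 37 C with TGF-beta1 (0.25 ng/mL stock).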

[6] = qHTS assay to identify small molecule agonists of the TGF-beta/Smad signaling pathway - cell viability counter screen (AID 1346829); note: top concentration of the series differs between compounds; nearly all actives have a fitted effect of over 45% in size
Procedure, shortened: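 Tox21 qHTS format: SBE-bla HEK 293T cells treated with DMSO-dissolved compounds for 5 hr; CellTiter-Glo luminescence after 30 min at room temperature.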

[7] = target: Thyrotropin-releasing hormone receptor (Homo sapiens) (UniProt P34981); experiment: qHTS assay to identify small molecule antagonists of the thyrotropin-releasing hormone receptor (TRHR) signaling pathway (AID 1346877; active = well fitted inhibition curve with a large enough effect in the repeat runs, not every such curve was filed as active; note: series mostly up to about 51 µM)
Chain of Thyrotropin-releasing hormone receptor (Homo sapiens) (P34981 whole entry, looked up): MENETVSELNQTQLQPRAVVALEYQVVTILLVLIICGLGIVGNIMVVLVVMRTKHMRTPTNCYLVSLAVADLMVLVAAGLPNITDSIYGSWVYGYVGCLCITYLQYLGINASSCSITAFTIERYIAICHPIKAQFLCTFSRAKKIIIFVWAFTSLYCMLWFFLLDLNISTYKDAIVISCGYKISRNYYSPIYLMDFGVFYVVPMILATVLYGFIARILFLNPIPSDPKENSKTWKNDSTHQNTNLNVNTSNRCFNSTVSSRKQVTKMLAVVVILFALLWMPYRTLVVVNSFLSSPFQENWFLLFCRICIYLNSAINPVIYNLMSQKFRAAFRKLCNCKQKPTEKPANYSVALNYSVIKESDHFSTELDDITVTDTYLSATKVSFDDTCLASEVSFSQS
Procedure, shortened: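 Following an 18 h incubation at 37 °C and a 2 h calcium dye load, TRHR-HEK293 cells were exposed to compound (5 min, room temperature) and challenged with TRH, 1 nM final.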

[8] = target: Thyrotropin-releasing hormone receptor (Homo sapiens) (UniProt P34981); experiment: qHTS assay to identify small molecule agonists of the thyrotropin-releasing hormone receptor (TRHR) signaling pathway (AID 1346891; calls by dose curve;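 note: HEK293 cells expressing TRHR with calcium dye readout; series mostly up to about 58 µM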)
Procedure, shortened: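 In 1536-format, 1500 TRHR-Hek293 cells per well grew 18 h, took up calcium dye for 2 h at 37 °C, received compound, and were read kinetically; 15-point titrations, triplicates.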

[9] = Human pregnane X receptor (PXR) small molecule agonists, qHTS cell viability counter screen (AID 1346977); note: nearly all actives have a fitted effect of over 50% in size; note: potency is the fitted concentration of half-maximal effect
Procedure, shortened: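 Readout is CellTiter-Fluor fluorescence from PXR-Luc HepG2 cells. Plated cells rested 5hr, then were treated with compounds for 24hr at 37C and 5% CO2, with reagent present during the last hour.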

[10] = Caspase-3/7 induction in HepG2 cells by small molecules, qHTS assay (AID 1346978); note: nearly all actives have a fitted effect of over 15% in size
Procedure, shortened: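 Caspase-3/7 induction was measured by Caspase-Glo 3/7 luminescence (30 min, room temperature) after a 17 hr compound exposure of wild-type HepG2 cells seeded at 2,000 per well and pre-incubated 5 hr.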

[11] = Caspase-3/7 induction in CHO-K1 cells by small molecules, qHTS cell viability counter screen (AID 1346979); note: nearly all actives have a fitted effect of over 35% in size
Procedure, shortened: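 To flag cytotoxic compounds, treated CHO-K1 wild-type cells were given CellTiter-Fluor at 16hr and read fluorescently after 1hr at 37C; the caspase-3/7 luminescence was measured in these same wells.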

[12] = Caspase-3/7 induction in CHO-K1 cells by small molecules, qHTS assay (AID 1346980); note: nearly all actives have a fitted effect of over 15% in size
Procedure, shortened: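 Luminescent Caspase-Glo 3/7 read (30min, room temperature) quantified apoptosis induction. Cells were wild-type CHO-K1, treated with compound for 17hr at 37 C and 5% CO2.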

[13] = target: Progesterone receptor (Homo sapiens) (UniProt P06401); experiment: qHTS assay to identify small molecule agonists of the progesterone receptor (PR) signaling pathway (AID 1346784; calls by dose curve; note: nearly all actives have a fitted effect of over 30% in size)
Chain of Progesterone receptor (Homo sapiens) (P06401 whole entry, looked up): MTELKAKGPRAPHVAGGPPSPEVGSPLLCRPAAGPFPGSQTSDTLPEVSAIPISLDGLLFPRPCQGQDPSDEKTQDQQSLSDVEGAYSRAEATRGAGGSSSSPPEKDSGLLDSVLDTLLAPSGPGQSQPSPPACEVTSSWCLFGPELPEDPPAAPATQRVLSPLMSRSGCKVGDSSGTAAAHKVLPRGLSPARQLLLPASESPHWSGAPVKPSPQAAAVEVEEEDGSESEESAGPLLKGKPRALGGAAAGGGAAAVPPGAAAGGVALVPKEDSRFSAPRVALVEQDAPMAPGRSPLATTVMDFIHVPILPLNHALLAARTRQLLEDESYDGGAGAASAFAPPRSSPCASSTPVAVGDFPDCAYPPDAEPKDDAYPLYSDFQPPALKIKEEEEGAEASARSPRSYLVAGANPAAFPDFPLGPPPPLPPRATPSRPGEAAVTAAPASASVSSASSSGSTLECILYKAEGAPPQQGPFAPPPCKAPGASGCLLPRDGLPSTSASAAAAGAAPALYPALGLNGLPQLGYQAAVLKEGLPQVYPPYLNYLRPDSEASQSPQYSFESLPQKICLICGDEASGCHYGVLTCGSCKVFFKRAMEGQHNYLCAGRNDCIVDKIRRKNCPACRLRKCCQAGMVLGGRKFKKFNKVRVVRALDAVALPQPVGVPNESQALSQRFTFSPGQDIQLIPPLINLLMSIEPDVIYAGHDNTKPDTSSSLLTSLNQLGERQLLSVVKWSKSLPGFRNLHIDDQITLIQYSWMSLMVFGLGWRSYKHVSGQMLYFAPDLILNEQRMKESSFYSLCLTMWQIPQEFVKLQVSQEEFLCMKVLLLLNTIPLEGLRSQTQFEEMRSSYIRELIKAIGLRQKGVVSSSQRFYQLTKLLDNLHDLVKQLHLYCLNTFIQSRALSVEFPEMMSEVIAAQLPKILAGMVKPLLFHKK
Procedure, shortened: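 Using charcoal-stripped serum (2%) to limit endogenous steroids, PR-UAS-bla HEK 293T cells received compounds for 16 hr at 37C after 6 hr plating; beta-lactamase FRET fluorescence was recorded following 2 hr substrate loading at room temperature.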

[14] = target: Progesterone receptor (Homo sapiens) (UniProt P06401); experiment: qHTS assay to identify small molecule antagonists of the progesterone receptor (PR) signaling pathway (AID 1346795; active = well fitted inhibition curve with a large enough effect in the signal ratio in the repeat runs, not every such curve was filed as active; the % refers to the signal ratio; note: potency is the fitted concentration of half-maximal effect)
Procedure, shortened: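 Inhibition of R5020-induced (1 nM final) beta-lactamase reporter signal in PR-UAS-bla HEK293T cells was scored by FRET fluorescence after overnight (16 hr) compound treatment.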

[15] = qHTS assay to identify small molecule agonists of the TGF-beta/Smad signaling pathway (AID 1346859; active = well fitted activation curve with a large enough effect in the signal ratio in the repeat runs, not every such curve was filed as active; the % refers to the signal ratio; note: series mostly up to about 77 µM)
Procedure, shortened: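 Stable Smad binding element-beta-lactamase HEK 293T cells; 5 hr compound exposure at 37 C under 5% CO2; 2 hr room-temperature substrate step; fluorescence excited at 405 nm, collected at 460 nm and 530 nm.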

[16] = target: Nuclear receptor subfamily 1 group I member 2 (Homo sapiens) (UniProt O75469); experiment: Human pregnane X receptor (PXR) small molecule agonists, qHTS assay (AID 1346982); note: nearly all actives have a fitted effect of over 35% in size
Chain of Nuclear receptor subfamily 1 group I member 2 (Homo sapiens) (O75469 whole entry, looked up): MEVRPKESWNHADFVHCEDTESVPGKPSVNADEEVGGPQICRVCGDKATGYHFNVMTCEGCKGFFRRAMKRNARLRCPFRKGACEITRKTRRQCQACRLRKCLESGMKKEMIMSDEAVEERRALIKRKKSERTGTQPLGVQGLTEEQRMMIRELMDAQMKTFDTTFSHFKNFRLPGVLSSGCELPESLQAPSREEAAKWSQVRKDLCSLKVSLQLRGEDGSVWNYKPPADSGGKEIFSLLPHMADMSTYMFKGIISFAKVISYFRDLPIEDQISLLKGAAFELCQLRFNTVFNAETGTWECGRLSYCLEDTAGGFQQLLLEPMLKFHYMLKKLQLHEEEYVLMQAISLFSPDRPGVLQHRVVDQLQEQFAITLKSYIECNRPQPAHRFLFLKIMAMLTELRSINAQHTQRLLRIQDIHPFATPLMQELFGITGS
Procedure, shortened: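 Compound-induced hPXR transactivation of a CYP3A4 luciferase reporter was scored in HepG2 PXR-Luc cells over 24 hr at 37 C, 5% CO2, by luminescence.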

[17] = Caspase-3/7 induction in HepG2 cells by small molecules, qHTS cell viability counter screen (AID 1346981); note: series mostly up to about 92 µM; nearly all actives have a fitted effect of over 30% in size
Procedure, shortened: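 Viability determined by CellTiter-Fluor fluorescence in HepG2 wells also used for the luminescent Caspase-Glo 3/7 read. Compounds were present for 16 hr at 37 C, 5% CO2 before reagent addition.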

[18] = target: Nuclear receptor subfamily 1 group I member 2 (Rattus norvegicus) (UniProt Q9R1A7); experiment: Rat pregnane X receptor (rPXR) activation by small molecules, qHTS assay (AID 1346983); conditions: rPXR luciferase reporter cells, One-Glo luminescence, 24 h; max activation: hits give high values; note: nearly all actives have a fitted effect of over 20% in size
Chain of Nuclear receptor subfamily 1 group I member 2 (Rattus norvegicus) (Q9R1A7 whole entry, looked up): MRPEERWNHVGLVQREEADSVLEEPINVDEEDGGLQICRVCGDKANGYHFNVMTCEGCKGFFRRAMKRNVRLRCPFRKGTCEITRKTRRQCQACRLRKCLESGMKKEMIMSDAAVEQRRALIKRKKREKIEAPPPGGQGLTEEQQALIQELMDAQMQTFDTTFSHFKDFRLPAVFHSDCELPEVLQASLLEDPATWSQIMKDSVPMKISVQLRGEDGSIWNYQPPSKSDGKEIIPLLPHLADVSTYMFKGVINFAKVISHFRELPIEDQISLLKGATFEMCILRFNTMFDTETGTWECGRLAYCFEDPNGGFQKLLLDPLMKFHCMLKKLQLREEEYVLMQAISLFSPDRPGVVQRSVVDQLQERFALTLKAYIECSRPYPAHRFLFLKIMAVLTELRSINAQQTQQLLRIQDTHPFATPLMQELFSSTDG
Procedure, shortened: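 Luminescent readout (One-Glo luciferase, 30 min room temperature) followed 24 hr compound treatment at 37 C of rPXR cells plated 2,000 per well and preincubated 5hr; qHTS format with compounds delivered in DMSO.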

[19] = target: Nuclear receptor subfamily 1 group I member 2 (Homo sapiens) (UniProt O75469); experiment: CYP3A4 induction through human pregnane X receptor (PXR) by small molecules, qHTS assay (AID 1346984); note: nearly all actives have a fitted effect of over 40% in size
Procedure, shortened: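 Readings come from a luciferase reporter: DPX-2 cells, which are HepG2 cotransfected with PXR and a CYP3A4-promoter construct, were exposed to test compounds for 24 h at 37C before One-Glo detection.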

[20] = target: Nuclear receptor subfamily 1 group I member 2 (Homo sapiens) (UniProt O75469); experiment: Human pregnane X receptor (PXR) activation by small molecules, qHTS assay (AID 1346985); note: nearly all actives have a fitted effect of over 40% in size
Procedure, shortened: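 DPX-2 cells (HepG2 co-transfected with a PXR response element and a CYP3A4-promoter luciferase construct) were seeded at 2,000 per well, rested 5 hr at 37C, then exposed to DMSO-dissolved compounds for 24 hr. Activation was read as luciferase luminescence.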
% is set by controls: 0 for no effect and ±100 for the full control effect.

O=S(=O)(c1cccc2cnccc12)N1CCCNCC1
inactive: Potency [1] | outcome [2] | Potency [3] | Potency [4] | outcome [5] | outcome [6] | outcome [7] | outcome [8] | outcome [10] | Potency [11] | outcome [12]
active: Potency [9] 26.6 µM

CC(C)CCOC(=O)CC(C)C
inactive: outcome [2] | Potency [13] | Potency [14] | Potency [3] | Potency [4] | outcome [5] | outcome [6] | outcome [15] | outcome [7] | outcome [8] | Potency [9] | Potency [11] | outcome [12] | Potency [16]

CC(C)COC(=O)C(C)C
inactive: Potency [1] | outcome [2] | Potency [3] | outcome [5] | outcome [6] | outcome [15] | outcome [7] | outcome [8] | Potency [9] | outcome [10] | Potency [11] | outcome [12] | outcome [17] | Potency [16]

O=C(O)CCNC(=O)c1ccc(N=Nc2ccc(O)c(C(=O)O)c2)cc1
inactive: Potency [1] | Potency [13] | Potency [14] | Potency [3] | outcome [5] | outcome [6] | outcome [15] | outcome [7] | outcome [8] | Potency [9] | outcome [10] | outcome [12] | max activation [18] -1.98% | Potency [19] | Potency [20]

C(=C(c1ccccc1)c1ccccc1)c1ccccc1
active: Potency [14] 12.2 µM
inactive: outcome [2] | Potency [13] | Potency [3] | outcome [5] | outcome [6] | outcome [7] | outcome [8] | Potency [9] | outcome [10] | Potency [11] | outcome [12] | outcome [17]

CC/C=C\C#N
inactive: Potency [1] | outcome [2] | Potency [3] | Potency [4] | outcome [5] | outcome [7] | outcome [8] | Potency [9] | outcome [10] | Potency [11] | outcome [12] | outcome [17] | Potency [16]

CC(=O)N[C@@H](CCC(N)=O)C(=O)O
inactive: outcome [2] | Potency [13] | Potency [14] | Potency [3] | Potency [4] | outcome [5] | outcome [6] | outcome [15] | outcome [7] | outcome [8] | Potency [9] | Potency [11] | outcome [12] | outcome [17]

C#CC(C)(O)CC(C)C (centres undefined)
inactive: outcome [2] | Potency [13] | Potency [14] | Potency [3] | Potency [4] | outcome [5] | outcome [6] | outcome [7] | outcome [8] | Potency [9] | outcome [10] | Potency [11] | outcome [12] | outcome [17]

CC(O)CN(CCCN(C)C)CCCN(C)C (centres undefined)
inactive: outcome [2] | Potency [13] | Potency [14] | Potency [3] | Potency [4] | outcome [6] | outcome [15] | outcome [7] | outcome [8] | Potency [9] | outcome [10] | Potency [11] | outcome [12] | outcome [17] | Potency [16]
